GSH fluor: GSH bead compound fluorescence profile | 190,000 tested, 0.25% active | GSH beads flow cytometry, compound fluorescence 488/530 nm; active compounds read high | fluorescence (KMESF) at 10 µM | AID 1776; in the data active = fluorescence above about 89;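 note: glutathione beads carrying GST-tagged Bcl family fusion proteins plus one bare bead set; values are compound well signal with DMSO vehicle wells as background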
RGS16-Gao HTS: modulates binding between human RGS16 and Galphao; AID 1441; bead-based flow cytometry RGS16-Galphao binding, fluorescence; actives lie on both sides; binding response (% of control), % at 10 µM; 220,000 tested, 0.38% active; O15492+P09471; call rule not given here;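 note: Galphao activated by GDP with aluminum fluoride before binding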
RGS4-Gao reg: human RGS4-Galphao interaction regulation | binding response (% of control), % at 10 µM | Multiplexed bead flow cytometry, RGS4-Galphao binding; actives lie on both sides | 220,000 tested, 0.33% active; in the data active = binding response below about 49% or above about 150%; inactive = in between;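 note: fluorescent Galphao activated with aluminum fluoride binding bead-coupled RGS4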
Target sequence (P09471 whole entry, looked up): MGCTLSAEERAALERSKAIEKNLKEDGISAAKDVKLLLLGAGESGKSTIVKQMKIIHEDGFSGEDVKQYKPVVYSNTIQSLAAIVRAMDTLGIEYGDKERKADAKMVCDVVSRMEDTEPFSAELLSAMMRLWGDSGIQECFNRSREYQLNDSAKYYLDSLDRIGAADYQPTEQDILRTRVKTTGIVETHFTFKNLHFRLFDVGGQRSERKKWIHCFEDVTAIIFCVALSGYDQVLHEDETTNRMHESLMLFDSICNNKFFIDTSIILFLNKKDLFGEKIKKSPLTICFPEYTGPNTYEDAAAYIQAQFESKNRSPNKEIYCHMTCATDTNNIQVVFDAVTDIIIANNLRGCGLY
RGS7-Gao reg: human RGS7-Galphao interaction regulation. P09471. Multiplexed bead flow cytometry, RGS7-Galphao binding; actives lie on both sides. binding response (% of control), % at 10 µM. 220,000 tested, 0.35% active. AID 1439; in the data active = binding response below about 49% or above about 150%; inconclusive = no clear call, values can overlap the other calls; inactive = in between;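 note: fluorescent Galphao held in activated GDP-AlF4 state binding bead-coupled RGS7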
RGS8-Gao reg: regulators of human RGS8-Galphao interaction. multiplexed bead flow cytometry, RGS8-Galphao binding; actives lie on both sides. response (percent of control binding), % at 10 µM. 220,000 tested, 0.34% active. AID 1423; in the data active = response below about 60% or above about 140%; inactive = in between;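 note: Galphao activated as the GDP aluminium fluoride complex binding bead-coupled RGS8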
Avidin bead fluor: avidin bead compound fluorescence profile | 220,000 tested, 0.38% active | fluorescence (KMESF) at 10 µM | Avidin beads, compound fluorescence 488/530 nm, flow cytometry; active compounds read high; in the data active = fluorescence above about 47
* marks the source's active call; other numbers are inactive results; ? = inconclusive; · = no result shown; [ ] = another dose, or the depositor's remark. In the library only some 1.2% were active in any assay of this set; here they are far more common.

SMILES | GSH fluor | RGS16-Gao HTS | RGS4-Gao reg | RGS7-Gao reg | RGS8-Gao reg | Avidin bead fluor
COc1ccc(CN2CCNC(=O)C2CC(=O)NCCCn2cccn2)c(OC)c1 (centres undefined) | 10 | 100 | 96 | 97 | 97 | 2
O=C(O)c1ccc2c(=O)[nH]c(CN3CCOCC3)nc2c1 | 11 | 105 | 96 | 140 | 100 | 62*
COc1ccccc1C(=O)Nc1nnc(SCC(=O)Nc2ccc3c(c2)oc2ccccc23)s1 | 811* | 111 | 100 | 102 | 103 | 14
Cc1nnc(N(Cc2ccco2)C(=O)c2ccc(C#N)cc2)s1 | 110* | 96 | 99 | 99 | 101 | 7
O=[N+]([O-])c1ccc2nc(-c3ccc(OC(F)F)cc3)cn2c1 | 11 | 109 | 106 | 105 | 107 | 27
COc1cc(C(=O)NCCc2ccc3c(c2)OCCO3)ccc1OCC(=O)N1CCOCC1 | 18 | 115 | 107 | 119 | 103 | 68*
CN(C)CCCNC(=O)C(=O)NCC1CCCO1 (centres undefined) | 25 | 100 | 99 | 99 | 99 | 10
O=C(OCC(=O)N1CCOCC1)c1ccc2c(c1)OCCO2 | 12 | -154 | 32* | 30* | 42* | 1
O=C(OCc1ccc(Cl)c(Cl)c1)c1cnccn1 | 270* | 106 | 103 | 104 | 100 | 9
CC1=NN(c2ccccc2)C(=O)/C1=C/c1cn(C)c2ccccc12 | · | 101 | 101 | ? | 99 | 12
COc1ccccc1NC(=O)Nc1nn(C)c2cccc(OC)c12 | · | 103 | 99 | ? | 104 | 4
N#CCCN1CCN(C2=NC(=O)/C(=C\c3cccs3)S2)CC1 | 17 | 99 | 101 | 104 | 101 | 11
CC(O)C1C(=O)OC2(C)CC(C)(C)NC(=S)N12 (centres undefined) | 119* | 112 | 112 | 106 | 103 | 5
COc1ccc(NC(=O)CSc2ccc(NC(C)=O)cc2)cc1S(=O)(=O)N1CCCCC1 | 23 | 105 | 136 | 133 | 100 | 74*
CC(C)(C)C(=O)N(CCN(C(=O)C(C)(C)C)c1ccccc1)c1ccccc1 | 17 | 109 | 111 | 113 | 103 | 50*
Cc1ccccc1CN1CCN(S(=O)(=O)c2cccs2)CC1 | 27 | 100 | 97 | 97 | 101 | 9
Cc1nc(N2CCC(C)CC2)c2nnn(Cc3ccccc3)c2n1 | 89* | 38 | 82 | 84 | 84 | 4
COc1ccc(NC(=O)Nc2ccon2)c(OC)c1 | 12 | 97 | 96 | 99 | 101 | 6
CCCCC(=O)NC1(C(F)(F)F)NC(=O)N(C)C1=O (centres undefined) | · | 93 | 97 | ? | 101 | 9
COc1ccc(Cl)cc1C(=O)NC(C)C | 21 | 107 | 102 | 105 | 102 | 10
O=C1NC(=O)/C(=C\c2ccc(OCc3cccc(C(=O)O)c3)c(Cl)c2)N1 | 15 | 96 | 97 | 93 | 97 | 7
COc1cc(C(=O)NCc2nnc(SCC(=O)N3CCCc4ccccc43)o2)cc(OC)c1OC | 11 | 119 | 109 | 113 | 110 | 25
O=C(O)CCNS(=O)(=O)c1ccc2ccccc2c1 | 15 | 102 | 101 | 100 | 101 | 39
COc1cc(C)ccc1OCCOCCOc1ccccc1[N+](=O)[O-] | 10 | 87 | 91 | 95 | 96 | 13
O=C(NCc1ccc2c(c1)OCO2)c1ccc2c(c1)OCO2 | · | 105 | 105 | ? | 100 | 23
C/C(O)=c1/ccc2cccc3nc(C)nc1c23 | 17 | 99 | 99 | 104 | 96 | 48*
COc1cc(C(=O)Nc2ccc(N(C)C)cc2)cc(OC)c1OC | 6 | 98 | 99 | 98 | 100 | 7
CSCC[C@H](NC(=O)OC(C)(C)C)c1nnc(SCC=C(C)C)o1 | 267* | 101 | 100 | 101 | 100 | 8
Cc1nc(SCC(=O)NCc2ccccc2)c2oc3ccccc3c2n1 | 24 | 100 | 102 | 105 | 102 | 50*

Source: PubChem BioAssay (NMMLSC)
